Structures are written as SMILES. Values joined by “and” are separate entries in the source; they are usually repeats but may differ in a detail not shown here. Equal entries are not always repeated. Some structures have more than one record in an assay (separate samples or runs), and their calls can disagree. Active and inactive are the calls of the source. How the source made its calls: active means hit-call score of the fitted dose curve at least 0.9, where 1 is the maximum; inactive means score below 0.9.

Read-out in the assay: Peroxisomal acyl-coenzyme A oxidase 1 (ACOX1) gene, ACOX1 (gene 51)
The assay is described as follows: LTEA_HepaRG_ACOX1: Life Technologies and Expression Analysis (LTEA) Assay for Peroxisomal acyl-coenzyme A oxidase 1 (ACOX1) gene using HepaRG (AID 2283467). As to conditions: mRNA level, 48 h; actives raise or lower the signal. The procedure: LTEA_HepaRG is a cell based, multiplexed-readout assay that uses HepaRG, a human liver cell line, with measurements taken at 48 hours after chemical dosing on a 96-well plate.LTEA_HepaRG_ACOX1 is one of 102 assay component(s) measured in the LTEA HepaRG cell culture assay. It is a marker of Steatosis.Data from the assay component LTEA_HepaRG_ACOX1 was analyzed into 1 endpoint. This assay endpoint, LTEA_HepaRG_ACOX1, was analyzed with bidirectional fitting relative to DMSO as the negative control and baseline of activity. Using a type of inducible reporter, measures of mRNA induction for gain or loss-of-signal activity can be used to understand regulation of transcription factor activity. To generalize the intended target to other relatable targets, this assay endpoint is annotated to the oxidase intended target family, where the subfamily is steatosis.
A total of 1060 chemcials from the ToxCast library were tested in eight-point concentration-response experiments. Cell culture and cytotoxicity assays were conducted at Thermo Fisher Scientific's Custom Services facility (Madison, WI). A single lot of human HepaRG cells (Thermo Fisher Scientific, Frederick, MD) was used for the cell culture experiments. 96-well format collagen type I coated plates of human HepaRG cells were prepared using established methods. Briefly, cryopreserved HepaRG cells were thawed, plated at a density of approximately 100,000 cells/well in HepaRG Thaw, Plate, and General Purpose media (HPRG770, Thermo Fisher Scientific), and incubated for 48 hours. 0.5% DMSO was selected as vehicle control to balance the requisite need of DMSO in HepaRG cultures to maintain differentiation (for example, baseline metabolism, proportions of hepatocytes vs. cholangiocytes), while enabling further hepatic receptor pathway activation (for example, PXR and CAR) in response to chemical exposure. 48 hours after plating, the culture medium was replaced with HepaRG Serum-Free Incudtion Media. Cells were exposed to each test chemical in duplicate and maintained in CO2 incubators for another 48 hours. Chemical plates were thawed to room temperature and 200x concentrations of treatment groups were prepared. 8-point conentration-reponse curves were made with the highest exposure at 100 uM, followed by half-log dilutions, all in 0.5% DMSO. Each test plate contained variouse controls, induction positive controls (1mM phenobarbital), cytotoxicity positive controls ([…] aflatoxin B1), vehicle controls (0.5% DMSO), and total lysis controls (0.5% DMSO). Cell morphology images were taken using an Essen IncuCyte FLR automated microscope, with six 96-well plates imaged in about 24 minutes. Images were captured and exported and JPEG files. Spent culture media was transfered to black-well plates for the LDH assay, and remaining media was sorted at -80 C for later use. Cells were treated with RLT buffer and frozen until shipped for gene expression analysis. Total RNA was isolated from the cell suspension in 75 uL of Buffer RLT (Qiagen, Germantown, MD 20874) by Quintiles/Expression Analysis (Durham, NC) using a custom isolation procedure. Total RNA from each plate well was transferred to a preamplification plate. Fluidigm's 96.96 Dynamic ArrayTM (Fluidigm, Amsterdam, the Netherlands) technology was used for gene expression analyses by quantitative reverse transcription polymerase chain reaction (qRT-PCR, performed by Quintiles/Expression Analysis, Durham, NC)89. Standard TaqManTM Assays (Applied Biosystems/ThermoFisher Scientific, Foster City, CA) were used to assess the expression of 93 genes selected based on their selectivity and sensitivity to important hepatic receptors known to be modulated by environmental chemicals; importance in human hepatocyte functionality; and hepatotoxicity. […]
What is called AC50 is the concentration at which the activity in the assay is half-maximal. `O=C(O)C(F)(F)C(F)(F)C(F)(F)C(F)(F)C(F)(F)C(F)(F)C(F)(F)F`: the AC50 is 3.48 µM (active) and 8.37 µM (active).

For the molecule `C#CCN1C(=O)COc2cc(F)c(N3C(=O)C4=C(CCCC4)C3=O)cc21`, the outcome was inactive.

`CNC(=O)Oc1ccccc1OC(C)C`: the result was inactive.

As for `COP(=O)(OC)OC=C(Cl)Cl`, the molecule was classed as inactive.

For `C[C@H]1[C@H](c2ccc(Cl)cc2)SC(=O)N1C(=O)NC1CCCCC1`, the molecule was called inactive.

`CC(C)(C)C(O)/C(=C\c1ccc(Cl)cc1Cl)n1cncn1` (stereo not given): the concentration at half-maximal activity (AC50) is 50 µM (active).

On to `O=C(Nc1ccccc1)Nc1cnns1`, for which the AC50 was 50 µM (active).

Take `N#CN`: the molecule was classed as inactive.

For `CC(C)OC(=O)Nc1cccc(Cl)c1`, the call was inactive.

For `CC1(c2ccc(Oc3ccccc3)cc2)OC(=O)N(Nc2ccccc2)C1=O` (stereo not given), the concentration at half-maximal activity (AC50) was 26.7 µM (active).

On to `O=S1OCC2C(CO1)C1(Cl)C(Cl)=C(Cl)C2(Cl)C1(Cl)Cl` (stereo not given), for which the AC50 is 53.9 µM (active).

As to `Oc1cc(Cl)ccc1Oc1ccc(Cl)cc1Cl`, the molecule was called inactive.

In the case of `CC1(C)C(C=C(Cl)Cl)C1C(=O)OC(C#N)c1ccc(F)c(Oc2ccccc2)c1` (stereo not given), the outcome was inactive.

Take `OCCOc1ccccc1`: the molecule was called inactive.

`CCC(C)(NC(=O)c1cc(Cl)c(C)c(Cl)c1)C(=O)CCl` (stereo not given): the half-maximal activity concentration (AC50) is 85.1 µM (active).

For `CCC(C)Nc1c([N+](=O)[O-])cc(C(C)(C)C)cc1[N+](=O)[O-]` (stereo not given), the call was inactive.

Turning to `CCOCN(C(=O)CCl)c1c(C)cccc1CC`, the half-maximal activity concentration (AC50) is 78.9 µM (active).

For the molecule `N#Cc1c(Cl)c(Cl)c(Cl)c(C#N)c1Cl`, the call was inactive.

With `Clc1ccccc1-c1nnc(-c2ccccc2Cl)nn1`, the result was inactive.

Regarding `CCCN(CCOc1c(Cl)cc(Cl)cc1Cl)C(=O)n1ccnc1`, the AC50 was 50 µM (active).

Turning to `O=[N+]([O-])c1c(Cl)c(Cl)c(Cl)c(Cl)c1Cl`, the outcome was inactive.

On to `CCOC1Oc2ccc(OS(C)(=O)=O)cc2C1(C)C` (stereo not given), for which the half-maximal activity concentration (AC50) is 60.8 µM (active).

Take `COP(=S)(OC)Oc1ccc(SC)c(C)c1`: the call was inactive.

As for `CC[C@H](C)[C@H]1O[C@]2(C=C[C@@H]1C)C[C@@H]1C[C@@H](C/C=C(\C)[C@@H](O[C@H]3C[C@H](OC)[C@@H](O[C@H]4C[C@H](OC)[C@@H](O)[C@H](C)O4)[C@H](C)O3)[C@@H](C)/C=C/C=C3\CO[C@@H]4[C@H](O)C(C)=C[C@@H](C(=O)O1)[C@]34O)O2` (tested in a mixture with another compound), the half-maximal activity concentration (AC50) was 30.2 µM (active).

Regarding `O=C(O)COc1ccc(Cl)cc1Cl`, the result was inactive.

As to `CC(C)N(C(=O)COc1nnc(C(F)(F)F)s1)c1ccc(F)cc1`, the concentration at half-maximal activity (AC50) was 19.4 µM (active).

With `CCc1ccc(C(=O)NN(C(=O)c2cc(C)cc(C)c2)C(C)(C)C)cc1`, the molecule was called inactive.

As to `CCCN(CCC)c1c([N+](=O)[O-])cc(C(F)(F)F)cc1[N+](=O)[O-]`, the molecule was classed as inactive.

As to `Oc1ccc(Cl)cc1Cc1ccccc1`, the call was inactive.

Turning to `O=C1c2ccccc2C(=O)N1SC(Cl)(Cl)Cl`, the molecule was called inactive.

Consider `O=S(=O)(O)C(F)(F)C(F)(F)C(F)(F)C(F)(F)C(F)(F)C(F)(F)C(F)(F)C(F)(F)F`, for which the call was inactive.

In the case of `CNC(=O)/C=C(\C)OP(=O)(OC)OC`, the outcome was inactive.

As to `CNC(=O)CSP(=S)(OC)OC`, the molecule was classed as inactive.

For `COP(=S)(OC)Oc1ccc([N+](=O)[O-])cc1`, the molecule was called inactive.

For `CCC(C)(C)C(=O)OC1=C(c2ccc(Cl)cc2Cl)C(=O)OC12CCCCC2`, the result was inactive.

Take `ClC1C(Cl)C(Cl)C(Cl)C(Cl)C1Cl` (stereo not given): the call was inactive.

As for `O=C(NC(=O)c1c(F)cccc1F)Nc1ccc(OC(F)(F)C(F)OC(F)(F)F)c(Cl)c1` (stereo not given), the outcome was inactive.

As for `O=C(O)CCCOc1ccc(Cl)cc1Cl`, the AC50 is 20.5 µM (active).

`CC(C)(C)C(O)C(Oc1ccc(Cl)cc1)n1cncn1` (stereo not given): the AC50 was 1.25 µM (active) and the outcome was inactive.

Values taken from PubChem BioAssay (EPA / NIEHS).
